# From PMC11006913
# Changes are numbered by the printed parent chain.
# Experiments:
# Assay in all cases: PBM; 200 nM protein, PBS
# Conditions in all cases: dsDNA, one strand shown
# HOXB9 [1] = target: HOXB9 (Homo sapiens, UniProt P17482 171-250, T197M)
# HOXC9 [2] = target: HOXC9 (Homo sapiens, UniProt P31274 178-260, K195R)
# HOXA7 [3] = target: HOXA7 (Homo sapiens, UniProt P31268 116-202)
# HOXC10 [4] = target: HOXC10 (Homo sapiens, UniProt Q9NYD6 254-340)
# ALX4 [5] = target: ALX4 (Homo sapiens, UniProt Q9H161 200-286)
# PAX4 [6] = target: T1, PAX4 (Homo sapiens, UniProt O43316 9-242, R200K)
# T1 sequence: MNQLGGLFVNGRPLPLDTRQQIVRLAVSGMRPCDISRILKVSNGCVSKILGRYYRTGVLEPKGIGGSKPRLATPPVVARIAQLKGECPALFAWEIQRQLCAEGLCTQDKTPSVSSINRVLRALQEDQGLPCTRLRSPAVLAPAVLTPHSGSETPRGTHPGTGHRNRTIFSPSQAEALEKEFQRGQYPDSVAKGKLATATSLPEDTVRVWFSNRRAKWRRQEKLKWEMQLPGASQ
# PRRX1 [7] = target: PRRX1 (Homo sapiens, UniProt P54821 80-166, F113S)
# PAX4 [8] = target: T2, PAX4 (Homo sapiens, UniProt O43316 9-242)
# T2 sequence: T1 sequence with K192R
# HOXB6 [9] = target: HOXB6 (Homo sapiens, UniProt P17509 132-218, K202E)
# ALX4 [10] = target: ALX4 (Homo sapiens, UniProt Q9H161 200-286, Q225E)
# HOXA4 [11] = target: HOXA4 (Homo sapiens, UniProt Q00056 201-287, R217L)
# HOXB4 = HOXB4 (Homo sapiens, UniProt P17483 148-234, V174I)
# ALX1 [12] = target: ALX1 (Homo sapiens, UniProt Q15699 118-204, L144V)
# ALX3 [13] = target: ALX3 (Homo sapiens, UniProt O95076 139-225, N203Q)
# HOXD13 [14] = target: HOXD13 (Homo sapiens, UniProt P35453 263-343, T313R)
# PAX4 [15] = target: T3, PAX4 (Homo sapiens, UniProt O43316 9-242, R200Q)
# T3 sequence: T1 sequence with K192Q
# SHOX = SHOX (Homo sapiens, UniProt O15266 103-189, R173C)
# HOXC9 [16] = target: HOXC9 (Homo sapiens, UniProt P31274 178-260, R193K)
# ALX1 [17] = target: ALX1 (Homo sapiens, UniProt Q15699 118-204, L144R)
# PAX4 [18] = target: T4, PAX4 (Homo sapiens, UniProt O43316 9-242, F177V)
# T4 sequence: T1 sequence with F169V, K192R
# HOXC10 [19] = target: HOXC10 (Homo sapiens, UniProt Q9NYD6 254-340, K271E)
# ALX3 [20] = target: ALX3 (Homo sapiens, UniProt O95076 139-225)
# PAX4 [21] = target: T5, PAX4 (Homo sapiens, UniProt O43316 9-242, F177Y)
# T5 sequence: T1 sequence with F169Y, K192R
# HESX1 [22] = target: HESX1 (Homo sapiens, UniProt Q9UBX0 95-180, R109Q)
# ALX3 [23] = target: ALX3 (Homo sapiens, UniProt O95076 139-225, L168Q)
# HESX1 [24] = target: HESX1 (Homo sapiens, UniProt Q9UBX0 95-180, P111T)
# HOXB9 [25] = target: HOXB9 (Homo sapiens, UniProt P17482 171-250, R186Q)
# HOXC9 [26] = target: HOXC9 (Homo sapiens, UniProt P31274 178-260, R222W)
# ALX3 [27] = target: ALX3 (Homo sapiens, UniProt O95076 139-225, L168V)
# HESX1 [28] = target: HESX1 (Homo sapiens, UniProt Q9UBX0 95-180, F115L)
# VAX1 = VAX1 (Homo sapiens, UniProt Q5SQQ9 86-172, T142I)
# PAX4 [29] = target: T6, PAX4 (Homo sapiens, UniProt O43316 9-242, R227W)
# T6 sequence: T1 sequence with K192R, R219W
# HOXA7 [30] = target: HOXA7 (Homo sapiens, UniProt P31268 116-202, W177C)
# HOXA4 [31] = target: HOXA4 (Homo sapiens, UniProt Q00056 201-287, W262F)
# ALX3 [32] = target: ALX3 (Homo sapiens, UniProt O95076 139-225, N203S)
# PRRX1 [33] = target: PRRX1 (Homo sapiens, UniProt P54821 80-166)
# HOXB6 [34] = target: HOXB6 (Homo sapiens, UniProt P17509 132-218)
# HOXB9 [35] = target: HOXB9 (Homo sapiens, UniProt P17482 171-250)
# HOXC9 [36] = target: HOXC9 (Homo sapiens, UniProt P31274 178-260)
# HOXD13 [37] = target: HOXD13 (Homo sapiens, UniProt P35453 263-343)
# HOXD13 [38] = target: HOXD13 (Homo sapiens, UniProt P35453 263-343, T313A)
# VENTX [39] = target: T7, VENTX (Homo sapiens, UniProt O95231 78-163, R121Q)
# T7 sequence: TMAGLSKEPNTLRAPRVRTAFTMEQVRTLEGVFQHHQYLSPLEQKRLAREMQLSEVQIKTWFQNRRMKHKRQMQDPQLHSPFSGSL
# VENTX [40] = target: T8, VENTX (Homo sapiens, UniProt O95231 78-163)
# T8 sequence: T7 sequence with Q44R
# VENTX [41] = target: T9, VENTX (Homo sapiens, UniProt O95231 78-163, Y115F)
# T9 sequence: T7 sequence with Y38F, Q44R
# CRX = CRX (Homo sapiens, UniProt O43186 26-111, R41L)
# Sequence of CRX (O43186 26-111 R41L): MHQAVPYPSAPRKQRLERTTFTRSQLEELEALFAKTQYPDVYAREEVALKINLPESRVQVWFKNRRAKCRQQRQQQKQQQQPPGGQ
# Sequence of HOXB9 (Homo sapiens, UniProt P17482 171-250, R186Q) (P17482 171-250 R186Q): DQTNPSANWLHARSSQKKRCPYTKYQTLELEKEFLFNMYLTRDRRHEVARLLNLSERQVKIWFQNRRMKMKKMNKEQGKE
# Sequence of HOXC10 (Homo sapiens, UniProt Q9NYD6 254-340, K271E) (Q9NYD6 254-340 K271E): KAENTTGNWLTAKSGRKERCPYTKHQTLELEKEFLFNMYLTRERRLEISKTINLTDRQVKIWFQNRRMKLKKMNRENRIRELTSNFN
# Sequence of HOXD13 (Homo sapiens, UniProt P35453 263-343, T313R) (P35453 263-343 T313R): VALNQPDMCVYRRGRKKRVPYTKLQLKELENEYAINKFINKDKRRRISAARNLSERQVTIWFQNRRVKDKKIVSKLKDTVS
# Sequence of HOXC10 (Homo sapiens, UniProt Q9NYD6 254-340) (Q9NYD6 254-340): as the sequence (Q9NYD6 254-340 K271E) above, with E18K counted along it
# Sequence of HOXC9 (Homo sapiens, UniProt P31274 178-260, K195R) (P31274 178-260 K195R): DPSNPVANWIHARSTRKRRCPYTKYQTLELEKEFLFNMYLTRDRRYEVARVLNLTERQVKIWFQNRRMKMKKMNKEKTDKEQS
# Sequence of HOXC9 (Homo sapiens, UniProt P31274 178-260, R222W) (P31274 178-260 R222W): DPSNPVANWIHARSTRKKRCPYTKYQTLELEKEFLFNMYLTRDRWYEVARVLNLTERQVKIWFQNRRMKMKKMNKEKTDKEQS
# Sequence of HOXB9 (Homo sapiens, UniProt P17482 171-250, T197M) (P17482 171-250 T197M): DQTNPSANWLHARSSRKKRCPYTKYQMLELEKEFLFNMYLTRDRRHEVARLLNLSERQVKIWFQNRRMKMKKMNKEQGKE
# Sequence of HOXC9 (Homo sapiens, UniProt P31274 178-260, R193K) (P31274 178-260 R193K): as the sequence (P31274 178-260 R222W) above, with R16K, W45R counted along it
# Sequence of HOXD13 (Homo sapiens, UniProt P35453 263-343) (P35453 263-343): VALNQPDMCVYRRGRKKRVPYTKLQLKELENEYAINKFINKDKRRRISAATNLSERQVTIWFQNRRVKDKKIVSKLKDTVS
# Sequence of ALX4 (Homo sapiens, UniProt Q9H161 200-286, Q225E) (Q9H161 200-286 Q225E): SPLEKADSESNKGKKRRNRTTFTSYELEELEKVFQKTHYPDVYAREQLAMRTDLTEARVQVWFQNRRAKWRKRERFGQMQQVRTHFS
# Sequence of HOXC9 (Homo sapiens, UniProt P31274 178-260) (P31274 178-260): as the sequence (P31274 178-260 R222W) above, with W45R counted along it
# Sequence of HOXD13 (Homo sapiens, UniProt P35453 263-343, T313A) (P35453 263-343 T313A): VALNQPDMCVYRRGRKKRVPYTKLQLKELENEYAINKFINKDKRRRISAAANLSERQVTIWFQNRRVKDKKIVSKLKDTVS
# Sequence of HOXB9 (Homo sapiens, UniProt P17482 171-250) (P17482 171-250): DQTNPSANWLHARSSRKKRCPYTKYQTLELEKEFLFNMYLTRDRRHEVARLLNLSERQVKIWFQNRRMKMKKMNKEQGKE
# Sequence of HOXB6 (Homo sapiens, UniProt P17509 132-218, K202E) (P17509 132-218 K202E): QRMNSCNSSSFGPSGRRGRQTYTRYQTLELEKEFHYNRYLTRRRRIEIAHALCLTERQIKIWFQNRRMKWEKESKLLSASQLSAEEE
# Sequence of HESX1 (Homo sapiens, UniProt Q9UBX0 95-180, P111T) (Q9UBX0 95-180 P111T): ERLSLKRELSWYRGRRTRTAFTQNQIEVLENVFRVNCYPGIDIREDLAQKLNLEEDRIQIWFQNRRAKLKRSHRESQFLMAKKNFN
# Sequence of SHOX (O15266 103-189 R173C): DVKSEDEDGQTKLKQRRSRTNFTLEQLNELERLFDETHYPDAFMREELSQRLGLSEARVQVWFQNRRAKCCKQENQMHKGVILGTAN
# Sequence of ALX3 (Homo sapiens, UniProt O95076 139-225, L168V) (O95076 139-225 L168V): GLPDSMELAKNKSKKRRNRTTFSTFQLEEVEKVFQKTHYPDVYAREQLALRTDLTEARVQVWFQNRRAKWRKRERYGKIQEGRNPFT
# Sequence of HOXA4 (Homo sapiens, UniProt Q00056 201-287, R217L) (Q00056 201-287 R217L): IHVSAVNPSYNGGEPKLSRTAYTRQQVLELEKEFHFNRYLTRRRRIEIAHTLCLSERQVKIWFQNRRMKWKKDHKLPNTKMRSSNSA
# Sequence of ALX1 (Homo sapiens, UniProt Q15699 118-204, L144V) (Q15699 118-204 L144V): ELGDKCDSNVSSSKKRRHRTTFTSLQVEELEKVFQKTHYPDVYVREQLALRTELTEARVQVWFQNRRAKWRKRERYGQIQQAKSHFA
# Sequence of HESX1 (Homo sapiens, UniProt Q9UBX0 95-180, R109Q) (Q9UBX0 95-180 R109Q): as the sequence (Q9UBX0 95-180 P111T) above, with R15Q, T17P counted along it
# Sequence of ALX3 (Homo sapiens, UniProt O95076 139-225) (O95076 139-225): as the sequence (O95076 139-225 L168V) above, with V30L counted along it
# Sequence of HOXA7 (Homo sapiens, UniProt P31268 116-202, W177C) (P31268 116-202 W177C): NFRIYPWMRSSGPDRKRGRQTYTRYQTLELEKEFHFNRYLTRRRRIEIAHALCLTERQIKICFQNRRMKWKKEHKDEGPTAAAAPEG
# Sequence of HOXA4 (Homo sapiens, UniProt Q00056 201-287, W262F) (Q00056 201-287 W262F): as the sequence (Q00056 201-287 R217L) above, with L17R, W62F counted along it
# Sequence of HESX1 (Homo sapiens, UniProt Q9UBX0 95-180, F115L) (Q9UBX0 95-180 F115L): as the sequence (Q9UBX0 95-180 P111T) above, with T17P, F21L counted along it
# Sequence of ALX3 (Homo sapiens, UniProt O95076 139-225, N203Q) (O95076 139-225 N203Q): as the sequence (O95076 139-225 L168V) above, with V30L, N65Q counted along it
# Sequence of PRRX1 (Homo sapiens, UniProt P54821 80-166, F113S) (P54821 80-166 F113S): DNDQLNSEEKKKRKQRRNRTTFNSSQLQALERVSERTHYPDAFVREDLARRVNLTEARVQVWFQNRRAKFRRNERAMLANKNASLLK
# Sequence of ALX4 (Homo sapiens, UniProt Q9H161 200-286) (Q9H161 200-286): as the sequence (Q9H161 200-286 Q225E) above, with E26Q counted along it
# Sequence of PRRX1 (Homo sapiens, UniProt P54821 80-166) (P54821 80-166): as the sequence (P54821 80-166 F113S) above, with S34F counted along it
# Sequence of VAX1 (Q5SQQ9 86-172 T142I): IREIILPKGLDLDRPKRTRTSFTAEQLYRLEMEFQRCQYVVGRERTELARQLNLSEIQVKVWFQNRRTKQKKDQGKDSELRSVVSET
# Sequence of HOXA7 (Homo sapiens, UniProt P31268 116-202) (P31268 116-202): as the sequence (P31268 116-202 W177C) above, with C62W counted along it
# Sequence of HOXB4 (P17483 148-234 V174I): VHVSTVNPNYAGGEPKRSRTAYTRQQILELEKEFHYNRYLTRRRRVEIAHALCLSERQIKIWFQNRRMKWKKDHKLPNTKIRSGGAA
# Sequence of ALX3 (Homo sapiens, UniProt O95076 139-225, N203S) (O95076 139-225 N203S): as the sequence (O95076 139-225 L168V) above, with V30L, N65S counted along it
# Sequence of ALX3 (Homo sapiens, UniProt O95076 139-225, L168Q) (O95076 139-225 L168Q): as the sequence (O95076 139-225 L168V) above, with V30Q counted along it
# Sequence of HOXB6 (Homo sapiens, UniProt P17509 132-218) (P17509 132-218): as the sequence (P17509 132-218 K202E) above, with E71K counted along it
# Sequence of ALX1 (Homo sapiens, UniProt Q15699 118-204, L144R) (Q15699 118-204 L144R): as the sequence (Q15699 118-204 L144V) above, with V27R counted along it
sequence,measurement,setting,value
ATTAATAA,binding signal,HOXB9 [1],"10.1 upbm affinity estimate (log intensity, higher = more binding, comparable within an allelic series)"
same,binding signal,HOXC9 [2],"12.6 upbm affinity estimate (log intensity, higher = more binding, comparable within an allelic series)"
same,binding signal,HOXA7 [3],"11.2 upbm affinity estimate (log intensity, higher = more binding, comparable within an allelic series)"
same,binding signal,HOXC10 [4],"12.2 upbm affinity estimate (log intensity, higher = more binding, comparable within an allelic series)"
same,binding signal,ALX4 [5],"13.5 upbm affinity estimate (log intensity, higher = more binding, comparable within an allelic series)"
same,binding signal,PAX4 [6],"11.7 upbm affinity estimate (log intensity, higher = more binding, comparable within an allelic series)"
same,binding signal,PRRX1 [7],"11.2 upbm affinity estimate (log intensity, higher = more binding, comparable within an allelic series)"
same,binding signal,PAX4 [8],"12.1 upbm affinity estimate (log intensity, higher = more binding, comparable within an allelic series)"
same,binding signal,HOXB6 [9],"10.1 upbm affinity estimate (log intensity, higher = more binding, comparable within an allelic series)"
same,binding signal,ALX4 [10],"12.8 upbm affinity estimate (log intensity, higher = more binding, comparable within an allelic series)"
same,binding signal,HOXA4 [11],"12 upbm affinity estimate (log intensity, higher = more binding, comparable within an allelic series)"
same,binding signal,HOXB4,"13.6 upbm affinity estimate (log intensity, higher = more binding, comparable within an allelic series)"
same,binding signal,ALX1 [12],"11.4 upbm affinity estimate (log intensity, higher = more binding, comparable within an allelic series)"
same,binding signal,ALX3 [13],"8.66 upbm affinity estimate (log intensity, higher = more binding, comparable within an allelic series)"
same,binding signal,HOXD13 [14],"10.8 upbm affinity estimate (log intensity, higher = more binding, comparable within an allelic series)"
same,binding signal,PAX4 [15],"11.9 upbm affinity estimate (log intensity, higher = more binding, comparable within an allelic series)"
same,binding signal,SHOX,"9.26 upbm affinity estimate (log intensity, higher = more binding, comparable within an allelic series)"
same,binding signal,HOXC9 [16],"12.5 upbm affinity estimate (log intensity, higher = more binding, comparable within an allelic series)"
same,binding signal,ALX1 [17],"11.2 upbm affinity estimate (log intensity, higher = more binding, comparable within an allelic series)"
same,binding signal,PAX4 [18],"10.7 upbm affinity estimate (log intensity, higher = more binding, comparable within an allelic series)"
same,binding signal,HOXC10 [19],"11.8 upbm affinity estimate (log intensity, higher = more binding, comparable within an allelic series)"
same,binding signal,ALX3 [20],"12.2 upbm affinity estimate (log intensity, higher = more binding, comparable within an allelic series)"
same,binding signal,PAX4 [21],"11 upbm affinity estimate (log intensity, higher = more binding, comparable within an allelic series)"
same,binding signal,HESX1 [22],"8.97 upbm affinity estimate (log intensity, higher = more binding, comparable within an allelic series)"
same,binding signal,ALX3 [23],"10.2 upbm affinity estimate (log intensity, higher = more binding, comparable within an allelic series)"
same,binding signal,HESX1 [24],"10.2 upbm affinity estimate (log intensity, higher = more binding, comparable within an allelic series)"
same,binding signal,HOXB9 [25],"11.4 upbm affinity estimate (log intensity, higher = more binding, comparable within an allelic series)"
same,binding signal,HOXC9 [26],"11.2 upbm affinity estimate (log intensity, higher = more binding, comparable within an allelic series)"
same,binding signal,ALX3 [27],"9.99 upbm affinity estimate (log intensity, higher = more binding, comparable within an allelic series)"
same,binding signal,HESX1 [28],"8.16 upbm affinity estimate (log intensity, higher = more binding, comparable within an allelic series)"
same,binding signal,VAX1,"12.3 upbm affinity estimate (log intensity, higher = more binding, comparable within an allelic series)"
same,binding signal,PAX4 [29],"11 upbm affinity estimate (log intensity, higher = more binding, comparable within an allelic series)"
same,binding signal,HOXA7 [30],"9.01 upbm affinity estimate (log intensity, higher = more binding, comparable within an allelic series)"
same,binding signal,HOXA4 [31],"11.4 upbm affinity estimate (log intensity, higher = more binding, comparable within an allelic series)"
same,binding signal,ALX3 [32],"8.71 upbm affinity estimate (log intensity, higher = more binding, comparable within an allelic series)"
same,binding signal,PRRX1 [33],"13.2 upbm affinity estimate (log intensity, higher = more binding, comparable within an allelic series)"
same,binding signal,HOXB6 [34],"11.7 upbm affinity estimate (log intensity, higher = more binding, comparable within an allelic series)"
ATTTATTA,binding signal,HOXB9 [1],"10.1 upbm affinity estimate (log intensity, higher = more binding, comparable within an allelic series)"
same,binding signal,HOXC9 [2],"12.7 upbm affinity estimate (log intensity, higher = more binding, comparable within an allelic series)"
same,binding signal,HOXC10 [4],"12.5 upbm affinity estimate (log intensity, higher = more binding, comparable within an allelic series)"
same,binding signal,HOXB6 [9],"10 upbm affinity estimate (log intensity, higher = more binding, comparable within an allelic series)"
same,binding signal,HOXB9 [35],"12 upbm affinity estimate (log intensity, higher = more binding, comparable within an allelic series)"
same,binding signal,HOXC9 [36],"12.8 upbm affinity estimate (log intensity, higher = more binding, comparable within an allelic series)"
same,binding signal,HOXD13 [14],"10.9 upbm affinity estimate (log intensity, higher = more binding, comparable within an allelic series)"
same,binding signal,HOXC9 [16],"12.7 upbm affinity estimate (log intensity, higher = more binding, comparable within an allelic series)"
same,binding signal,HOXD13 [37],"12 upbm affinity estimate (log intensity, higher = more binding, comparable within an allelic series)"
same,binding signal,HOXC10 [19],"12 upbm affinity estimate (log intensity, higher = more binding, comparable within an allelic series)"
same,binding signal,HOXD13 [38],"11.8 upbm affinity estimate (log intensity, higher = more binding, comparable within an allelic series)"
same,binding signal,HOXB9 [25],"11.7 upbm affinity estimate (log intensity, higher = more binding, comparable within an allelic series)"
same,binding signal,HOXC9 [26],"11.3 upbm affinity estimate (log intensity, higher = more binding, comparable within an allelic series)"
CTAATCGC,binding signal,VENTX [39],"11.2 upbm affinity estimate (log intensity, higher = more binding, comparable within an allelic series)"
same,binding signal,VENTX [40],"12.3 upbm affinity estimate (log intensity, higher = more binding, comparable within an allelic series)"
same,binding signal,VENTX [41],"11.3 upbm affinity estimate (log intensity, higher = more binding, comparable within an allelic series)"
same,binding signal,CRX,"11.6 upbm affinity estimate (log intensity, higher = more binding, comparable within an allelic series)"
ATTTATTG,binding signal,HOXB9 [1],"9.87 upbm affinity estimate (log intensity, higher = more binding, comparable within an allelic series)"
same,binding signal,HOXC9 [2],"12.5 upbm affinity estimate (log intensity, higher = more binding, comparable within an allelic series)"
same,binding signal,HOXC10 [4],"12.4 upbm affinity estimate (log intensity, higher = more binding, comparable within an allelic series)"
same,binding signal,ALX4 [10],"11.2 upbm affinity estimate (log intensity, higher = more binding, comparable within an allelic series)"
same,binding signal,HOXB9 [35],"11.9 upbm affinity estimate (log intensity, higher = more binding, comparable within an allelic series)"
same,binding signal,HOXC9 [36],"12.7 upbm affinity estimate (log intensity, higher = more binding, comparable within an allelic series)"
same,binding signal,HOXD13 [14],"10.9 upbm affinity estimate (log intensity, higher = more binding, comparable within an allelic series)"
same,binding signal,HOXC9 [16],"12.6 upbm affinity estimate (log intensity, higher = more binding, comparable within an allelic series)"
same,binding signal,HOXD13 [37],"12.2 upbm affinity estimate (log intensity, higher = more binding, comparable within an allelic series)"
same,binding signal,HOXC10 [19],"11.7 upbm affinity estimate (log intensity, higher = more binding, comparable within an allelic series)"
same,binding signal,HOXD13 [38],"12 upbm affinity estimate (log intensity, higher = more binding, comparable within an allelic series)"
same,binding signal,HOXB9 [25],"11.6 upbm affinity estimate (log intensity, higher = more binding, comparable within an allelic series)"
same,binding signal,HOXC9 [26],"11.2 upbm affinity estimate (log intensity, higher = more binding, comparable within an allelic series)"
